A short description of assay [1]: qHTS assay to identify small molecule antagonists of the thyroid receptor (TR) signaling pathway - cell viability counter screen (AID 743064). Further: nearly all actives have a fitted effect of over 50% in size. The gist of the method: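 GH3.TRE-Luc rat pituitary cells carrying a TRE-luciferase reporter were treated with compound plus 1 nM T3 (final) for 23.5 h at 37 °C. Viability was then read in the same wells by CellTiter-Fluor fluorescence after a further 30 min.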
Background: qHTS replaces the single test concentration by a dilution series.

Assay [2] relates to thyroid hormone receptor (rat, GH3 cells). The assay can be described thus: qHTS assay to identify small molecule agonists of the thyroid receptor (TR) signaling pathway (AID 743066; calls by dose curve).
Assay [3] in a line: qHTS assay to identify small molecule antagonists of the estrogen receptor alpha (ER-alpha) signaling pathway - cell viability counter screen (AID 743074; calls by dose curve;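 further: HEK293 cells carrying ER-alpha-UAS-bla reporter stimulated with 17beta-estradiol; nearly all actives have a fitted effect of over 45% in size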).
Assay [4] has as its target Estrogen receptor (Homo sapiens) (UniProt P03372). Nature of the assay: qHTS assay to identify small molecule agonists of the estrogen receptor alpha (ER-alpha) signaling pathway (AID 743075; calls by dose curve;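 further: HEK293 GripTite cells with ER-alpha and UAS-driven beta-lactamase reporter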; further: potency means the concentration at half of the fitted maximal effect).
Assay [5] has the same target. Nature of the assay: qHTS assay to identify small molecule agonists of the estrogen receptor alpha (ER-alpha) signaling pathway using the BG1 cell line (AID 743079). Further: nearly all actives have a fitted effect of over 20% in size. Further: potency means the concentration at half of the fitted maximal effect.
Assay [6] can be described thus: qHTS assay to identify small molecule antagonists of the estrogen receptor alpha (ER-alpha) signaling pathway using the BG1 cell line (AID 743080; calls by dose curve;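 further: BG1 cells stimulated with 17beta-estradiol alongside compound; series mostly up to about 70 µM; nearly all actives have a fitted effect of over 25% in size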). The gist of the method: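 Seeding, 24 h rest, compound transfer from DMSO, 17beta-estradiol addition, 21.5 h incubation, CellTiter-Fluor (30 min, 37 C), then ONE-Glo (30 min, room temperature): this sequence was run on BG1-Luc-4E2 reporter cells.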

Assay [7] can be described thus: qHTS assay to identify small molecule antagonists of the estrogen receptor alpha (ER-alpha) signaling pathway using the BG1 cell line - cell viability counter screen (AID 743081).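 Further: compound given together with 17beta-estradiol as the ER stimulus; series mostly up to about 70 µM; nearly all actives have a fitted effect of over 45% in size.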
In the next assay the target is Aromatase (Homo sapiens) (UniProt P11511). The assay can be described thus: qHTS assay to identify aromatase inhibitors (AID 743083). Further: series mostly up to about 70 µM; nearly all actives have a fitted effect of over 55% in size.
Aromatase (Homo sapiens), sequence (P11511 whole entry, looked up): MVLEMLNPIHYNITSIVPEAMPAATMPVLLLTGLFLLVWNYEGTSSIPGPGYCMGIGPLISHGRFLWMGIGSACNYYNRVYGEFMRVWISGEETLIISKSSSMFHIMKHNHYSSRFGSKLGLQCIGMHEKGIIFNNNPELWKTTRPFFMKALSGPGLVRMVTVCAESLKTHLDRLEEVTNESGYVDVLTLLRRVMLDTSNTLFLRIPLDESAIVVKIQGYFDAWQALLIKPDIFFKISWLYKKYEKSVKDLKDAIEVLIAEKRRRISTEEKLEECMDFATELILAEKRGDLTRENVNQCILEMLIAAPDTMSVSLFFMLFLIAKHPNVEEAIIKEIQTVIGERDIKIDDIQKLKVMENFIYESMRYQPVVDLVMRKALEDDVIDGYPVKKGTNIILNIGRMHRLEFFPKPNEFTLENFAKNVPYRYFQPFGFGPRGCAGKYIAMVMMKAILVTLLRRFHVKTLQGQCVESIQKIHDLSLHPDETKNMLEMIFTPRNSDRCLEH
Assay [8] is described as follows: qHTS assay to identify aromatase inhibitors - cell viability counter screen (AID 743084).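 Further: cells stimulated with testosterone during compound exposure; nearly all actives have a fitted effect of over 55% in size.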
The target in assay [9] is Aryl hydrocarbon receptor (Homo sapiens) (UniProt P35869). The assay can be described thus: qHTS assay to identify small molecule that activate the aryl hydrocarbon receptor (AhR) signaling pathway (AID 743085).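 Further: HG2L7.5c1 human HepG2 liver cells with stably integrated DRE-driven firefly reporter; series mostly up to about 70 µM; nearly all actives have a fitted effect of over 15% in size.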 The gist of the method: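 HepG2 cells (HG2L7.5c1) stably carrying a firefly luciferase reporter driven by 20 dioxin responsive elements were exposed to compound for 24 h at 37C after a 5 h settling period; luminescence rise (ONE-Glo) indicated activation.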
Aryl hydrocarbon receptor (Homo sapiens), sequence (P35869 whole entry, looked up): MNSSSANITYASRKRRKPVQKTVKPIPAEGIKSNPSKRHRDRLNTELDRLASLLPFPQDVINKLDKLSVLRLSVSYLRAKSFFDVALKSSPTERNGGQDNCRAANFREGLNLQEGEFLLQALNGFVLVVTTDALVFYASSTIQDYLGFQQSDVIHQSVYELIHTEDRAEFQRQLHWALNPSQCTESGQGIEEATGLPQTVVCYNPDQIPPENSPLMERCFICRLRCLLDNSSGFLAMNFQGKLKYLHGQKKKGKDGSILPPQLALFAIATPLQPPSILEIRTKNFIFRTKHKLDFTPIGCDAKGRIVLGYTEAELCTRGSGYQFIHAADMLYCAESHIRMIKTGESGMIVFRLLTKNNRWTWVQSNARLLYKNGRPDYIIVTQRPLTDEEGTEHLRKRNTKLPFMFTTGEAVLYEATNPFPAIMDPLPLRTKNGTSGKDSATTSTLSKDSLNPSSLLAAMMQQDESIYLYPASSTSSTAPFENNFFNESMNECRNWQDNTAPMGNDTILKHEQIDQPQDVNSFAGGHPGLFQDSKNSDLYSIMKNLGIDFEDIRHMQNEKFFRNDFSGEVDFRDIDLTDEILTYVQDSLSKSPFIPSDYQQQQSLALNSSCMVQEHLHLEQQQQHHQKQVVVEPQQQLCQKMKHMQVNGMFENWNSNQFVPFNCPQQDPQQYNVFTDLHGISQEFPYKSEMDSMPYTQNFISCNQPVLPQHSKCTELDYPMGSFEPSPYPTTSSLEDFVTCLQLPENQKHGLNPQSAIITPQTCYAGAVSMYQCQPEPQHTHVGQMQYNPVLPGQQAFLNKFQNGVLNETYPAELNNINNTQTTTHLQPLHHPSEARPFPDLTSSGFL

Assay [10] can be described thus: qHTS assay to identify small molecule that activate the aryl hydrocarbon receptor (AhR) signaling pathway - cell viability counter screen (AID 743086).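 Further: HepG2 liver cells carrying the AhR DRE luciferase reporter; series mostly up to about 70 µM; nearly all actives have a fitted effect of over 45% in size.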 The gist of the method:
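Cytotoxicity counter screen: CellTiter-Fluor signal (30 min, 37 C) in 4000 HepG2 cells/well carrying the DRE-luciferase reporter, following 24 h compound exposure at 37 C.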

Assay [11] has as its target Peroxisome proliferator-activated receptor gamma (Homo sapiens) (UniProt P37231). The assay can be described thus: qHTS assay to identify small molecule agonists of the peroxisome proliferator-activated receptor gamma (PPARg) signaling pathway (AID 743094; active means well fitted activation curve with a large enough effect in the signal ratio in the repeat runs, not every such curve was filed as active; inconclusive means weak or mixed curves, or effect the other way; inactive means no such curve, though single readings can be large or run the other way; the % refers to the signal ratio). Summed up:
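HEK293H PPARg-bla cells, 5 h settle at 37C/5% CO2; compound (DMSO) 17 h, 37C; B/G FRET substrate 1 h RT; fluorescence intensity read-out. qHTS format.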

Assay [12] can be described thus: qHTS assay to identify small molecule antagonists of the peroxisome proliferator-activated receptor gamma (PPARg) signaling pathway - cell viability counter screen (AID 743194). Further: nearly all actives have a fitted effect of over 55% in size. Summed up: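 Viability was measured as CellTiter-Glo luminescence in GeneBLAzer PPARg UAS-bla HEK293H cells. These cells had been exposed 17 h at 37 C to compounds together with rosiglitazone at 50 nM final, with the beta-lactamase readout taken in the same wells.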

Assay [13] in a line: qHTS assay for small molecule agonists of the antioxidant response element (ARE) signaling pathway (AID 743202; active means well fitted activation curve with a large enough effect in the signal ratio in the repeat runs, not every such curve was filed as active; inconclusive means weak or mixed curves, or effect the other way; inactive means no such curve, though single readings can be large or run the other way; the % refers to the signal ratio). Summed up: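 After 16 hours of compound treatment at 37 C, HepG2 cells with a stably integrated ARE-driven beta-lactamase reporter were loaded 2 hours at room temperature with LiveBLAzer B/G FRET substrate and fluorescence intensity measured.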
A short description of assay [14]: qHTS assay for small molecule activators of the heat shock response signaling pathway - cell viability counter screen (AID 743209). Further: nearly all actives have a fitted effect of over 50% in size. The gist of the method:
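HSE-bla HeLa; 1500 cells/well; overnight 37 C, 5% CO2; compound 5 h 37 C; LiveBLAzer B/G substrate 2.5 h RT; CellTiter-Glo 30 min RT; luminescence.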

Assay [15] can be described thus: qHTS assay for small molecule activators of the heat shock response signaling pathway (AID 743210; active means well fitted activation curve with a large enough effect in the signal ratio in the repeat runs, with a control signal flat, not every such curve was filed as active; inconclusive means weak or mixed curves; the % refers to the signal ratio; further: series mostly up to about 63 µM). Summed up:
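Compound exposure lasted 5 h at 37 C in HeLa cells carrying a heat-shock-element-driven beta-lactamase reporter. Read-out: fluorescence intensity after 2.5 h room-temperature loading with LiveBLAzer B/G FRET substrate.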

The target of assay [16] is Peroxisome proliferator-activated receptor gamma (Homo sapiens) (UniProt P37231). Nature of the assay: qHTS assay to identify small molecule antagonists of the peroxisome proliferator-activated receptor gamma (PPARg) signaling pathway (AID 743191; calls by dose curve; further: series mostly up to about 63 µM; nearly all actives have a fitted effect of over 30% in size). Summed up: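 Beta-lactamase reporter under UAS control in HEK293H PPARg-bla cells; compound treatment 17 h at 37C. Read-out: fluorescence intensity after 1 h room-temperature incubation with LiveBLAzer B/G FRET substrate.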
Peroxisome proliferator-activated receptor gamma (Homo sapiens), sequence (P37231 whole entry, looked up): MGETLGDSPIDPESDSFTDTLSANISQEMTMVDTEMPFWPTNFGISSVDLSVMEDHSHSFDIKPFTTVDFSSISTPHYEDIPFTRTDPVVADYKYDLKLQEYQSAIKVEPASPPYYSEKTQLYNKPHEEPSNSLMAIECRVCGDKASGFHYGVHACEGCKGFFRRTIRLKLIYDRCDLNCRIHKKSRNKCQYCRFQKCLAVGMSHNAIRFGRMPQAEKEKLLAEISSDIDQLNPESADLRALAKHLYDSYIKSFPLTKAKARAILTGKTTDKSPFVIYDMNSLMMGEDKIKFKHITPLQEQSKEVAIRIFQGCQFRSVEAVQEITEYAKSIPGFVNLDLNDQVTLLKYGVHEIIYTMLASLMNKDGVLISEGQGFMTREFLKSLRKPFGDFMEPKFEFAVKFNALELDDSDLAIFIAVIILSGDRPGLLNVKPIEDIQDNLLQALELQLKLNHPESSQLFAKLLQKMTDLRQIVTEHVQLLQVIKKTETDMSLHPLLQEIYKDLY

Assay [17] is described as follows: qHTS assay to identify small molecule antagonists of the thyroid receptor (TR) signaling pathway (AID 743065). Further: series mostly up to about 70 µM; nearly all actives have a fitted effect of over 55% in size. The gist of the method: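 Antagonism measured as loss of luciferase signal in GH3 cells stably carrying a TRE-luciferase reporter, co-treated with compound and T3 (1 nM final) for 23.5 h at 37 C. Viability was read in the same well by CellTiter-Fluor.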

Assay [18] is described as follows: qHTS assay for small molecule agonists of the antioxidant response element (ARE) signaling pathway - cell viability counter screen (AID 743203; calls by dose curve; further: nearly all actives have a fitted effect of over 55% in size). Summed up:
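Luminescence read-out (CellTiter-Glo, 30 min at room temperature) measured cell viability in the same wells as the ARE beta-lactamase reporter. HepG2 ARE-bla cells were treated with compounds for 16 hrs at 37C/5% CO2.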

The text below walks through data of PubChem BioAssay (Tox21).

A structure can be active in one record and inactive in another. Calls of active or inactive are those of the source. Unless noted, the call rests on the fitted dose curve; in most records, active means well fitted curve in the direction sought with a large enough effect in the repeat runs; inconclusive means weak or mixed curves; inactive means no such curve, though single readings can be large; an effect the other way counts as inactive or inconclusive.

Estrogen receptor (Homo sapiens), sequence (P03372 whole entry, looked up): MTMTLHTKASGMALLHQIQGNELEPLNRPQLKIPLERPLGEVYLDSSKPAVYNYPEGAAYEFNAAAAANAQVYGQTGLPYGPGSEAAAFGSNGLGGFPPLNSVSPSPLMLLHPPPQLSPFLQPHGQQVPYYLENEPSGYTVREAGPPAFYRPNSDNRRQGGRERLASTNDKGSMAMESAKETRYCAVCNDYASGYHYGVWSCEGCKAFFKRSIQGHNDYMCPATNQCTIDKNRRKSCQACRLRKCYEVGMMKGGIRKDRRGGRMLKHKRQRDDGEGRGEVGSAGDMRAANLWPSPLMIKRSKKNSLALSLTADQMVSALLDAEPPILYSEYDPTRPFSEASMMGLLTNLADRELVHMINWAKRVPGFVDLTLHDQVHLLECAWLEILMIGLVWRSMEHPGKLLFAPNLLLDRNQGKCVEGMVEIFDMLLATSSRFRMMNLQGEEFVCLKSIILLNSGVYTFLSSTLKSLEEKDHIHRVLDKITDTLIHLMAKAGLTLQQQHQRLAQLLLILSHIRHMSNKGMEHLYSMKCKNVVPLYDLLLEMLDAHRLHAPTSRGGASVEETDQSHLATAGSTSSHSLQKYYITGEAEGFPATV

As for `CC1(C)NC(=O)NC1=O`, the Potency result (in assay [1]; in [4]; in [5]; in assay [7]; in the assay with Aromatase (Homo sapiens); in [8]) was “inactive” in each case. The Potency result in assay [9], in assay [10] and in assay [13] was “inactive” in each case. Further, the call in assay [2], in assay [3], in assay [6], in [11], in assay [12] and in [14] was inactive. The molecule was classed as inactive in assay [15].
`CN1C(=O)CC[C@H]1c1cccnc1`: the Potency entry (in assay [1]; in assay [7]; with Aromatase (Homo sapiens); in [8]; in [9]; in assay [10]) was “inactive” throughout. Besides, the Potency result in [13] is “inactive”. The molecule was classed as inactive in [3], in assay [11], in assay [16], in assay [12], in assay [14] and in [15].
For the molecule `CC(C)(Oc1ccc(CCNC(=O)c2ccc(Cl)cc2)cc1)C(=O)O`, the Potency entry (in assay [1]; in assay [4]; in assay [5]; in assay [7]; in the assay with Aromatase (Homo sapiens); in [8]) was “inactive” throughout. Further, the Potency result in assay [9], in assay [10] and in [13] was “inactive” each time. Besides, the molecule was classed as inactive in assay [2], in assay [3], in assay [6], in assay [16], in assay [12] and in assay [14]. Besides, the molecule was classed as inactive in assay [15].
Consider `O=C1c2ccccc2CCc2ccccc21`, for which the Potency result (in assay [17]; in [7]; in the assay with Aromatase (Homo sapiens); in assay [8]; in assay [9]; in assay [10]) was “inactive” in each case. Moreover, the Potency result in assay [13] and in assay [18] was “inactive” each time. Moreover, the molecule was called inactive in [2], in [3], in assay [11], in assay [12], in [14] and in [15].
For the molecule `CC(C)=CCl`, the Potency result (in assay [1]; in assay [7]; in the assay with Aromatase (Homo sapiens); in [8]; in [9]; in assay [10]) was “inactive” in each case. In addition, the Potency entry in [13] and in assay [18] was “inactive” in each case. For the same molecule, the outcome in assay [2], in [6], in assay [12], in [14] and in assay [15] was inactive. Also, the Potency in assay [4] is 49.6 µM [inconclusive] (active) and inactive; in assay [5], 17.4 µM (active) and inactive.
Take `O=[N+]([O-])c1ccc2nc[nH]c2c1`: the Potency entry (in [1]; in [4]; in assay [5]; in assay [7]; with Aromatase (Homo sapiens); in assay [8]) was “inactive” each time. The Potency entry in assay [10] and in assay [18] was “inactive” each time. For the same molecule, the molecule was classed as inactive in [2], in [6], in [11], in assay [12], in assay [14] and in [15].
For the molecule `CCCCCCCCCCCC(=O)OC`, the Potency entry (in assay [1]; in [4]; in [5]; in assay [7]; in the assay with Aromatase (Homo sapiens); in assay [8]) was “inactive” throughout. Moreover, the Potency result in assay [9], in [10] and in assay [13] was “inactive” each time. The result in assay [2], in assay [3], in [6], in assay [11], in assay [12] and in assay [14] was inactive. Besides, the result in assay [15] was inactive.
Consider `CC(CCl)OP(=O)(OC(C)CCl)OC(C)CCl` (stereo not drawn), for which the result in assay [3], in assay [6], in assay [11], in [16], in [12] and in [14] was inactive. Moreover, the molecule was called inactive in assay [15]. Further, the Potency entry (in assay [4]; in [5]; in assay [7]; with Aromatase (Homo sapiens); in assay [8]; in [9]) was “inactive” throughout. In addition, the Potency result in assay [10], in [13] and in assay [18] was “inactive” in each case.
In the case of `COc1cc(OC)c(C(=O)CCCN2CCCC2)c(OC)c1`, the Potency result (in [1]; in [7]; in the assay with Aromatase (Homo sapiens); in [8]; in [9]; in assay [10]) was “inactive” throughout. The Potency result in assay [13] and in [18] was “inactive” each time. The result in assay [2], in assay [3], in [11], in assay [16], in assay [12] and in assay [14] was inactive. The call in assay [15] was inactive.
For `CC(C)CCCCCCCOC(=O)CCCCC(=O)OCCCCCCCC(C)C`, the Potency result (in [1]; in [7]; with Aromatase (Homo sapiens); in [8]; in [9]; in [10]) was “inactive” each time. Moreover, the Potency entry in [13] and in assay [18] was “inactive” each time. Further, the molecule was classed as inactive in [2], in assay [3], in assay [11], in assay [16], in assay [14] and in assay [15].
For the molecule `OCc1cccc(Oc2ccccc2)c1`, the Potency entry (in assay [1]; in [7]; with Aromatase (Homo sapiens); in assay [8]; in assay [9]; in [10]) was “inactive” throughout. In addition, the Potency result in assay [13] and in assay [18] was “inactive” each time. Moreover, the molecule was classed as inactive in [2], in [3], in assay [11], in assay [12], in assay [14] and in assay [15].
